# Source: PubChem BioAssay (several laboratories)
# eIF4H FP inh = inhibitors of RNA binding by human eIF4H. inhibition, % at 35 µM. eIF4H fluorescence polarization binding assay. 290,000 tested, 0.94% active. Q15056. AID 2012;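 further: calls also rest on retests at 20 µM and on dose response follow-up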
# Efa HMGR inh = inhibitors of class II HMG-CoA reductase from Enterococcus faecalis | purified E. faecalis HMGR, NADPH absorbance 340 nm kinetic | 190,000 tested, 0.41% active | inhibition, % at 10 µM;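 active means inhibition above a set limit, the median over all tested compounds plus 3 SD, cut at about 9.5% in these data; inconclusive means no clear call, values can overlap the other calls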;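 further: enzyme runs in reverse so mevalonate oxidation gives rising NADPH absorbance; 0% = complete reaction with DMSO and 100% = background rate lacking mevalonate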
# PABP polyA inh = blocks human PABP binding to poly(A) RNA; P11940; fluorescence polarization; calls only at 35 µM; 290,000 tested, 1% active; AID 2014;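 further: calls also rest on retests at 20 µM and on dose response follow-up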
# Target sequence (P11940 whole entry, looked up): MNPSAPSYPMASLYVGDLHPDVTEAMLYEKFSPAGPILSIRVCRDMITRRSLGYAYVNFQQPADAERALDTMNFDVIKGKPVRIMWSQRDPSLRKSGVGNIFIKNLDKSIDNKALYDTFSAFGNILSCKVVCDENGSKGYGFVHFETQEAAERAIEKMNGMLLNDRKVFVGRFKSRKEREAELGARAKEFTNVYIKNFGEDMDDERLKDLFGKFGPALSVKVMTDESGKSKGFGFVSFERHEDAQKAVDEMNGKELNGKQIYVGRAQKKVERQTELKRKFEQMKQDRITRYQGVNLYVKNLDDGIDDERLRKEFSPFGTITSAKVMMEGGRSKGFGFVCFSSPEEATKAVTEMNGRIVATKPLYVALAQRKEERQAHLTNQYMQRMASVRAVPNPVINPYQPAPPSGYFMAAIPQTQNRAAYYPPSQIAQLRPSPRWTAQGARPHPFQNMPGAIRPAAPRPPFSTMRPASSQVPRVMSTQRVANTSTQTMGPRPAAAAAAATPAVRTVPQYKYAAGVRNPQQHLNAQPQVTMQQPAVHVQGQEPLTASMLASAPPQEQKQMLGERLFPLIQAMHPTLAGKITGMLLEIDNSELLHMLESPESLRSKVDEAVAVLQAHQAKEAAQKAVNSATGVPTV
# PABP1 MLLE inh = inhibitors of microRNA-mediated deadenylation, human PABP1 MLLE binding; P11940; GST-MLLE / FITC-PAM2 fluorescence polarization; inhibition, % at 20 µM; 360,000 tested, 0.36% active; AID 588489; in the data active means inhibition above about 35%, passing the limit was not always enough;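 further: plate controls were DMSO wells with GST-MLLE for no effect and wells lacking GST-MLLE protein for full effect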
# PHOSPHO1 inh = inhibitors of human PHOSPHO1 phosphatase; recombinant PHOSPHO1, absorbance phosphatase assay; inhibition, % at 13.3 µM; 290,000 tested, 1.1% active; AID 1565; in the data active means inhibition above about 60%
# An asterisk follows results filed as active; i = inactive; ? = inconclusive; . = not tested or not shown; + = active, no number. An excerpt weighted towards active compounds, which were near 2.4% of everything screened. Unless noted, how the calls were made is not given here.
SMILES,eIF4H FP inh,Efa HMGR inh,PABP polyA inh,PABP1 MLLE inh,PHOSPHO1 inh
Cc1ccc(S(=O)(=O)Nc2cc(C)c(O)c(Sc3n[nH]c(C)n3)c2)cc1,12.5,.,i,42.1*,8.1
COc1ccc(Cl)cc1N(CC(=O)Nc1ccc2c(c1)OCO2)S(C)(=O)=O,-6.9,-4.6,i,-88.8,69.2*
CCOC(=O)N/N=C(/C)c1cccc(-n2cnnn2)c1,2.9,0.7,i,0.8,57.0
COc1cc(-c2nn3c(C4CCCCC4)nnc3s2)cc(OC)c1OC,14.2,1.1,i,3.5,46.2
COC(C(=O)Nc1ccnn1C1CCN(Cc2ccc(C)s2)CC1)c1ccccc1 (configuration not stated),-7.1,.,i,-5.9,27.6
Cc1c(NS(=O)(=O)c2ccc3c(c2)Cc2ccccc2-3)c(=O)n(-c2ccccc2)n1C,-6.3,13.6*,i,-0.3,27.9
O=C(N/N=C\C=C\c1ccc([N+](=O)[O-])o1)c1cccs1,99.7*,.,+,-18.8,39.4
CCOc1ccc(/C=C2/Sc3ccc(C(=O)N4CCOCC4)cc3N(C)C2=O)cc1OC,7.6,.,i,22.0,54.3
COc1cccc(-n2c(SCC(=O)Nc3nc4ccccc4s3)nc3ccccc3c2=O)c1,5.3,.,i,.,62.2*
CNC(=S)N/N=C/c1ccc(C(C)C)cc1,.,.,.,12.8,.
Cc1csc(NC(=O)CN(C)S(=O)(=O)c2cccc3cccnc23)n1,-7.5,-1.5,i,-15.6,38.3
Cc1ccn2c(=O)c(NC(=O)c3ccc(Br)o3)c(C)nc2c1,.,.,.,17.7,.
CCOc1ccc(CC(=O)N2CCN=C2SCc2ccc([N+](=O)[O-])cc2)cc1,+,-4.9,+,3.0,31.7
O=C(N/N=C/c1ccco1)c1cccc(N2CCCC2=O)c1,90.8*,-2.4,i,-16.6,4.1
C=CCN1C(=O)/C(=C2/C(=O)N(CC(=O)O)c3ccccc32)S/C1=N/c1nccs1,104.9*,-4.6,+,.,22.9
Cc1cccc(C)c1NC(=S)Nc1ccc(Cl)c(Cl)c1,-4.2,-3.2,i,45.4*,33.5
CC(C)(CO)Nc1ncnc2onc(-c3ccc(F)cc3)c12,91.6*,.,+,4.8,42.2
CCOCCCNC(=S)NCCCNc1nc2c(C)cc(C)cc2cc1C#N,0.2,0.9,i,6.7,32.4
O=C(O)c1ccccc1NC(c1ccccc1)c1ccc(Cl)cc1 (configuration not stated),2.7,.,i,1.2,-4.7
C#Cc1cccc(Nc2nc(NCc3ccccc3)nc3ccsc23)c1,.,.,.,7.8,.
Cc1ccc(C(=O)C2CCN(C(=S)NCC3CCCO3)CC2)cc1 (configuration not stated),0.4,-4.0,i,-135.0,47.7
COc1ccccc1C(=O)Nc1ccc(C(=O)/C=C/c2cccs2)cc1,-9.9,-0.7,i,-3.8,-4.4
CC[C@]1(C(=O)OC)[C@H]2C(=O)N(Cc3ccccc3)C(=O)[C@H]2[C@H]2CN=C(SCC(=O)c3ccccc3)N21,.,.,.,37.8*,.
Cc1cn2c(N)c(C=C3C=C(Cl)C(=O)C(Cl)=C3)c(=O)nc2s1,?,0.6,?,-121.3,39.4
COC(=O)COc1ccc(C2Nc3c(Cl)ccc(C(=O)O)c3C3C=CCC32)cc1 (configuration not stated),78.5,-0.2,+,28.4,-35.4
SMILES,eIF4H FP inh,Efa HMGR inh,PABP polyA inh,PABP1 MLLE inh,PHOSPHO1 inh
S=C(NN=C1CCCCCC1)Nc1ccc(Cl)cc1,-5.7,1.1,i,-0.5,85.1*
CCOC(=O)N1CCC(N(CCN(C)C)C(=S)Nc2ccccc2OCC)CC1,+,4.1,+,21.9,16.1
CCCCn1c(-c2csc3c2CCCC3)n[nH]c1=S,-4.1,-0.1,i,.,99.7*
N#Cc1cccnc1N1CCC(C(N)=O)CC1,-10.7,.,i,-9.0,5.5
CCCn1nc(NC(=O)CC(C)C)c2cc3ccccc3nc21,-13.6,-5.7,i,-87.8,68.9*
COc1ccc(C2=CC(c3ccc(F)cc3)n3nnnc3N2)cc1 (configuration not stated),-0.3,-2.1,i,45.5*,-3.3
Cc1ccccc1/C=C/c1cccc[n+]1C,.,.,.,-124.2,-137.4
Nn1c(SCC(=O)NCCC2=CCCCC2)nnc1-c1cccnc1,.,.,.,-26.0,.
CN(C)S(=O)(=O)c1cccc(NC(=O)COC(=O)CNC(=O)c2ccccc2F)c1,-4.1,.,i,2.7,6.2
Cc1ncc([N+](=O)[O-])n1CCO,5.6*,-2.1,i,6.8,-13.6
CC1CC(C)(C)NC(=S)N1CCCC(=O)Nc1ccc(Cl)cc1 (configuration not stated),+,0.1,+,-93.1,-26.9
CCCCN1CNC(=S)N(c2ccccc2OCC)C1,-0.8,0.3,i,-56.9,9.0
COc1ccc(-c2n[nH]c(=S)n2Cc2ccco2)cc1,6.9,-6.9,i,-5.7,101.6*
COc1cc(/C=C2\SC(=O)N(c3ccc(Cl)cc3)C2=O)cc([N+](=O)[O-])c1O,95.5*,-7.3,i,-4.2,23.6
O=C(c1cccnc1)N1c2ccccc2Sc2ccccc21,-4.9,11.8*,i,-8.1,-22.9
CCC(=O)c1ccc(NC(C)=O)cc1O,76.9*,.,+,2.8,42.1
CCC(c1nnnn1CCOC)N(Cc1cc2cc(C)c(C)cc2[nH]c1=O)CC1CCCO1 (configuration not stated),-3.2,-1.6,i,4.8,75.5*
Cc1ccc(NC(=O)CSc2ccc(-c3ccccn3)nn2)c(C)c1,1.4,.,i,-2.1,13.0
COCCN(Cc1ccccc1)C(=O)c1c(C)nn(-c2ccccc2)c1C,-8.3,-5.4,i,-4.8,-7.7
CN(CC(=O)c1c(N)n(C)c(=O)n(C)c1=O)c1ccccc1,-2.0,-1.8,i,-5.8,39.4
CCCCc1c(C)nc2ccc(C)cc2c1SCCC(=O)O,-2.0,-0.8,i,2.0,39.4
Cc1ccc(S(=O)(=O)N[C@H](C(=O)N2CCC(C(=O)N[C@@H](CCC(N)=O)C(=O)O)CC2)C(C)C)cc1,-3.3,.,i,-1.8,28.6
S=c1[nH]nc(-c2ccncc2)n1Cc1ccccc1,5.7,-6.6,i,-24.2,87.7*
CC(=O)Nc1ccc(S(=O)(=O)NNC(=O)c2ccc(S(=O)(=O)N3CCCCC3)cc2)cc1,-5.3,-7.8,i,-1.8,8.2
Cc1nn(CCc2n[nH]c(=S)n2-c2cccc(Cl)c2)c(C)c1[N+](=O)[O-],-12.8,-5.1,i,-16.9,92.7*
O=C(N/N=C/c1ccc[nH]1)c1c[nH]c2ccccc12,-8.9,.,i,-17.2,.
N#C/C(=C\c1cc(O)c(O)c(O)c1)C(N)=O,53.5*,.,+,-12.3,-0.8
C/C(=N/NC(=O)c1ccc(O)cc1)c1cccc([N+](=O)[O-])c1,-12.6,-2.7,i,-0.1,2.4
